What all share (assay): NCI-60 one-dose screen, 48 h (100 = growth as untreated, 0 = no growth, -100 = all killed)
In one test the test system is HT29 colon. To be noted: 10 µM unless noted.
A further test deals with SNB-75 CNS. To be noted: 10 µM unless noted.
The subject of a further test is SNB-19 CNS. To be noted: 10 µM unless noted.
Another test concerns U251 CNS. To be noted: 10 µM unless noted.
The test system of another test is PC-3 prostate. To be noted: 10 µM unless noted.
The next test relates to SK-MEL-5 melanoma. To be noted: 10 µM unless noted.
In the next test the test system is UACC-62 melanoma. To be noted: 10 µM unless noted.
In the next test the test system is LOX IMVI melanoma. To be noted: 10 µM unless noted.
Another test has as its system SK-MEL-28 melanoma. To be noted: 10 µM.
A further test concerns SK-MEL-2 melanoma. To be noted: 10 µM unless noted.
The subject of another test is EKVX NSCLC. To be noted: 10 µM unless noted.
For the next test, the system named is SN12C renal. To be noted: 10 µM unless noted.
Another test relates to UO-31 renal. To be noted: 10 µM unless noted.
The subject of another test is TK-10 renal. To be noted: 10 µM unless noted.
The next test concerns ACHN renal. To be noted: 10 µM unless noted.
Another test has as its system CAKI-1 renal. To be noted: 10 µM unless noted.
The subject of the next test is A498 renal. To be noted: 10 µM unless noted.
Another test relates to CCRF-CEM leukemia. To be noted: 10 µM unless noted.
For a further test, the system named is MOLT-4 leukemia. To be noted: 10 µM unless noted.
The test system of another test is SR leukemia. To be noted: 10 µM unless noted.

Seven molecules from PubChem BioAssay (NCI) can be followed below.

This is part of a sample that, as a whole, favours compounds with a hit. Of some 83,000 tested, about 20% had one in any assay.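 How to read the values: 0–100, growth inhibition (40 = 60% inhibited); 0, no net growth; -100 to 0, cell death (-40 = 40% of starting cells died; -100 = all dead).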 Values without a mark were called inactive. The source made the active and inactive calls. The calls were made as follows: active = growth percent below 10; inactive = the rest.

For `Cc1c(-c2noc(-c3ccc([N+](=O)[O-])cc3)n2)no[n+]1[O-]`, the growth is 105% in the test with HT29 colon; 89.8% in the test on SNB-75 CNS; 99.8% in the test on SNB-19 CNS; 99.8% with U251 CNS; 92.5% with PC-3 prostate; 92.1% with SK-MEL-5 melanoma. For the same molecule, the growth with UACC-62 melanoma was 87.6%; with LOX IMVI melanoma, 97.7%; in the test on SK-MEL-28 melanoma, 108%; with SK-MEL-2 melanoma it was 101%; with EKVX NSCLC, 65.2%; in the test with SN12C renal it was 98.3%. In addition, the growth is 78.4% in the test with UO-31 renal; 153% with TK-10 renal; 89.2% in the test with ACHN renal; 83.8% in the test on CAKI-1 renal; 117% with A498 renal; 101% in the test with CCRF-CEM leukemia. Moreover, the growth is 101% in the test with MOLT-4 leukemia and 103% in the test on SR leukemia.

In the case of `CC(=S)NC(=O)C(=O)/C=C1/NC(=O)C(=O)S1`, the growth in the test on HT29 colon is 110%; in the test on SNB-75 CNS, 95.5%; in the test on SNB-19 CNS it was 106%; in the test on U251 CNS, 111%; with PC-3 prostate, 99.6%; in the test with SK-MEL-5 melanoma it was 104%. In addition, the growth in the test on UACC-62 melanoma was 99.9%; with LOX IMVI melanoma it was 99.7%; in the test on SK-MEL-28 melanoma it was 106%; in the test on SK-MEL-2 melanoma, 103%; in the test on EKVX NSCLC, 100%; in the test on SN12C renal, 99.1%. Moreover, the growth is 79.5% in the test with UO-31 renal; 110% in the test with TK-10 renal; 99.1% with ACHN renal; 93.8% in the test with CAKI-1 renal; 103% in the test on A498 renal; 107% in the test with CCRF-CEM leukemia. In addition, the growth with MOLT-4 leukemia was 112%; in the test on SR leukemia, 107%.

In the case of `O=C(Nc1ccc(N2CCNCC2)cc1)c1[nH]ncc1Nc1cc(C2CC2)ncn1`, the growth in the test with HT29 colon was 49.2%; with SNB-75 CNS, 31.5%; in the test with SNB-19 CNS it was 65.4%; with U251 CNS, 68.6%; with PC-3 prostate, 30.2%; with SK-MEL-5 melanoma it was 52.3%. The growth is 50% with UACC-62 melanoma; 36.1% with LOX IMVI melanoma; 79.5% with SK-MEL-28 melanoma; 64.5% with SK-MEL-2 melanoma; 69.8% in the test on EKVX NSCLC; 44.7% in the test on SN12C renal. Further, the growth in the test with UO-31 renal is 34.1%; in the test on TK-10 renal it was 56.3%; with ACHN renal, 21.4%; with CAKI-1 renal it was 27.5%; in the test on A498 renal it was 51.1%; with CCRF-CEM leukemia, 30%. Moreover, the growth is 15.1% in the test with MOLT-4 leukemia and 5.95% (active) in the test on SR leukemia.

On to `COc1cc(/C=C2\CCC/C(=C\c3cc(CN4CCOCC4)c(O)c(OC)c3)C2=O)cc(CN2CCOCC2)c1O`, for which the growth with HT29 colon is 3.44% (active); in the test on SNB-75 CNS, 4.53% (active); in the test on SNB-19 CNS it was 52.8%; in the test with U251 CNS it was 22%; with PC-3 prostate, 39.9%; in the test on SK-MEL-5 melanoma it was 52.3%. Besides, the growth with UACC-62 melanoma is 40%; in the test with LOX IMVI melanoma it was 13.3%; in the test on SK-MEL-28 melanoma, 58.7%; in the test with SK-MEL-2 melanoma, 62.7%; with EKVX NSCLC, 54.3%; in the test on SN12C renal, 29.3%. Moreover, the growth with UO-31 renal is 52.6%; with TK-10 renal, 53.8%; with ACHN renal, 25.1%; in the test with CAKI-1 renal, 46.1%; with A498 renal it was 58.6%; in the test with CCRF-CEM leukemia it was 14.8%. Moreover, the growth was 11% with MOLT-4 leukemia and 38% with SR leukemia.

`O=C(/C=C/c1ccc(F)cc1)c1ccc(Nc2nc(NCCO)nc(Nc3ccc(Cl)cc3)n2)cc1`: the growth is 22.4% with HT29 colon; 81.4% in the test on SNB-75 CNS; 93.4% in the test on SNB-19 CNS; 27% in the test with U251 CNS; 68% in the test with PC-3 prostate; 75.4% with SK-MEL-5 melanoma. In addition, the growth with UACC-62 melanoma was 74.5%; in the test on LOX IMVI melanoma, 37.3%; in the test with SK-MEL-28 melanoma, 86.9%; in the test with SK-MEL-2 melanoma, 103%; with EKVX NSCLC it was 67.7%; with SN12C renal, 94%. The growth was 70.7% with UO-31 renal; 93.4% with TK-10 renal; 70.8% in the test on ACHN renal; 73.6% in the test with CAKI-1 renal; 70.4% in the test on A498 renal; 60.5% in the test with CCRF-CEM leukemia. For the same molecule, the values for the growth with MOLT-4 leukemia and in the test on SR leukemia were 57.9% and 25.8%, respectively.

For the molecule `COc1cc(/C=C2\CCC/C(=C\c3cc(CN4CCCCC4)c(O)c(OC)c3)C2=O)cc(CN2CCCCC2)c1O`, the growth with HT29 colon was 13.3%; with SNB-75 CNS, 89.8%; in the test with SNB-19 CNS, 80.7%; in the test on U251 CNS, 70.1%; in the test on PC-3 prostate it was 82.7%; with SK-MEL-5 melanoma it was 92.6%. Moreover, the growth is 91.5% in the test on UACC-62 melanoma; 66.9% with LOX IMVI melanoma; 93.6% in the test on SK-MEL-28 melanoma; 101% in the test with SK-MEL-2 melanoma; 87.3% in the test with EKVX NSCLC; 72.5% with SN12C renal. Further, the growth was 58.3% in the test with UO-31 renal; 115% with TK-10 renal; 83.8% in the test with ACHN renal; 106% in the test with CAKI-1 renal; 90.9% with A498 renal; 45.7% with CCRF-CEM leukemia. The values for the growth with MOLT-4 leukemia and in the test with SR leukemia were 49.8% and 6.77% (active), respectively.

For the molecule `Cn1nc(C(C)(C)C)cc1NC(=O)Cc1ccc(/C=C2\C(=O)Nc3ccccc32)cc1`, the growth with HT29 colon is 58.4%; with SNB-75 CNS it was 75.1%; in the test with SNB-19 CNS it was 63.9%; in the test on U251 CNS, 55.5%; with PC-3 prostate it was 42.1%; with SK-MEL-5 melanoma, 5.57% (active). Moreover, the growth in the test with UACC-62 melanoma was 41%; in the test with LOX IMVI melanoma, 53.8%; in the test with SK-MEL-28 melanoma it was 76.7%; in the test on SK-MEL-2 melanoma it was 54.3%; in the test on EKVX NSCLC it was 49.1%; in the test on SN12C renal it was 62%. Moreover, the growth in the test on UO-31 renal is 52.5%; in the test with TK-10 renal, 91.2%; with ACHN renal it was 37.4%; in the test on CAKI-1 renal, 45.5%; in the test on A498 renal it was 62.9%; in the test on CCRF-CEM leukemia it was 35.8%. Moreover, the growth in the test on MOLT-4 leukemia is 6.12% (active); with SR leukemia it was 34.9%.
